Experimental data published in PubChem BioAssay AID488845 (National Center for Advancing Translational Sciences (NCATS), 2010).
The source made the active and inactive calls. Calls come from the whole dose curve; as a rule, active = well fitted curve in the direction sought with a large enough effect; inactive = no such curve, though single readings can be large or run the other way.

target: Lysosomal acid glucosylceramidase (Homo sapiens) (UniProt P04062); assay: qHTS Assay for Inhibitors and Activators of N370S glucocerebrosidase as a Potential Chaperone Treatment of Gaucher Disease: Primary Screen Confirmation Using LC/MS; conditions: N370S GC spleen homogenate, 4MU-glucoside, LC/MS detection
Sequence (P04062 whole entry N409S): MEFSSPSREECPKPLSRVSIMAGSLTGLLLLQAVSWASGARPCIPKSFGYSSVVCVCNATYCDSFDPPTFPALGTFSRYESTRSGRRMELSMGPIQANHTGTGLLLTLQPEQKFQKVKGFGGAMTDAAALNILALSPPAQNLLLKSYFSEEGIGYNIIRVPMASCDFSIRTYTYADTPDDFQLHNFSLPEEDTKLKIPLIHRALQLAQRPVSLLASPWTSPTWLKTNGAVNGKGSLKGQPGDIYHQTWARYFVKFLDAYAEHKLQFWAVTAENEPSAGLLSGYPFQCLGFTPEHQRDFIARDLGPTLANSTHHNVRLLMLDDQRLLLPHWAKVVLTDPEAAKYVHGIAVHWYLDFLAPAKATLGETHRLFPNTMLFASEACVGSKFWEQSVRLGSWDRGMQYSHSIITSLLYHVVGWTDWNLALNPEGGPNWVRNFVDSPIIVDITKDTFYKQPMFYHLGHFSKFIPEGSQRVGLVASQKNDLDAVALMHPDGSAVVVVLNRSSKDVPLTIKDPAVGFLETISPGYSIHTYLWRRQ
From the text: NIH Chemical Genomics Center [NCGC] NIH Molecular Libraries Probe Production Centers Network [MLPCN] MLPCN Grant: MH086442-01 Assay Submitter (PI): Wei Zheng Glucocerebrosidase (GC) catalyzes the hydrolysis of beta-glucocerebroside to glucose and ceramide in lysosomes. Mutations in the glucocerebrosidase gene result in Gaucher disease, an autosomal recessive lysosomal storage disorder. Many of the mutations encountered in patients with Gaucher disease are missense alterations that may cause misfolding, decreased stability and/or mistrafficking of this lysosomal protein. […] These inhibitors include iminosugar analogs and three non-iminosugar inhibitors identified from a previous HTS of 62,000 compounds with the wild type recombinant enzyme. However, the enhancement of enzyme activity by the chaperone action of an enzyme inhibitor must be balanced against the direct inhibition of the enzyme. An enzyme activator could also function as a chaperone by binding to the enzyme and helping to correct its misfolding and mistrafficking. While activators for GC have not yet been identified, they may have better therapeutic potential than inhibitors. Therefore the discovery and development of chemical activators may provide a new strategy for the chaperone therapy. We have optimized a new assay using N370S mutant GC derived from the spleen of a Gaucher patient. […] In addition, the MLPCN compound library has expanded, which increases the chance of finding new and better probes. This assay uses liquid chromatography linked to a mass spectrometer to assess the ability of glucocerebrosidase in the spleen homogenate to cleave either 4-methylumbelliferyl-beta-D-glucopyranoside substrate or a labeled version of the natural substrate, glucosylceramide.
NCGC Assay Protocol Summary: This is a fluorogenic enzyme assay with 4-methylumbelliferyl-beta-D-glucopyranoside as the substrate and N370S glucocerebrosidase from human spleen homogenate as the enzyme preparation. Upon the hydrolysis of this fluorogenic substrate, the resulting product, […] which can be detected by a standard fluorescence plate reader. Data were normalized to the controls for basal activity (without enzyme) and 100% activity (with enzyme). The AC50 values were determined from concentration-response data modeled with the standard Hill equation. Assay buffer: 50 mM citric acid (titrated with potassium phosphate to pH 5.0), 100 mM potassium chloride, 10 mM sodium chloride, 1 mM magnesium chloride, 0.01% Tween-20. […] Compounds were monitored using fluorescence detection with an excitation wavelength of […]. […]

Potency, active:
C#Cc1ccc(NC(=O)c2cnn3c(C)cc(C)nc23)cc1 3.73 µM
Cc1cc(C)n2ncc(C(=O)Nc3ccc(Br)cc3)c2n1 1.19 µM
O=C(Nc1ccccc1Sc1ccccc1)c1cnn2c1NC(=C1CC1)C=C2C(F)F 3 µM
Cc1cc(C)n2ncc(C(=O)Nc3ccc(C(F)(F)F)cc3)c2n1 1.34 µM
